Data from PubChem BioAssay.

How the values were obtained:
[1] = tested on: Human papillomavirus type 1a protein E7 (residues 44-93); assay: HPV1a E7 fragment binders on microarrays, primary screen, biochemical, small-molecule microarray, residues 44-93, 635 nm fluorescence (AID 1108); settings: small-molecule microarray binding, fluorescence 635 nm; higher = more signal;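 note: E7 fragment applied at 1 µg/mL in TBST for 1 h at 4 C; score combines spot fluorescence with its signal to noise ratio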
[2] = modulators of HCV replicon luciferase signal, primary screen, HCV replication inhibitor project, Huh7 cells, luciferase reporter (AID 1109); settings: 48 h, higher = more signal;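 note: huh7 hepatoma cells harbouring a luciferase neomycin HCV replicon reporter; luciferase luminescence as measure of HCV replicon replication; test concentration not given here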
[3] = biological target: Left-right determination factor 2 (Homo sapiens) (UniProt O00292); assay: LEFTY2 binders on small-molecule microarrays, primary screen, biochemical, small-molecule microarray, 635 nm fluorescence scan (AID 1110); settings: LEFTY2 binding, higher = more signal
Sequence of Left-right determination factor 2 (Homo sapiens) (O00292 whole entry, looked up): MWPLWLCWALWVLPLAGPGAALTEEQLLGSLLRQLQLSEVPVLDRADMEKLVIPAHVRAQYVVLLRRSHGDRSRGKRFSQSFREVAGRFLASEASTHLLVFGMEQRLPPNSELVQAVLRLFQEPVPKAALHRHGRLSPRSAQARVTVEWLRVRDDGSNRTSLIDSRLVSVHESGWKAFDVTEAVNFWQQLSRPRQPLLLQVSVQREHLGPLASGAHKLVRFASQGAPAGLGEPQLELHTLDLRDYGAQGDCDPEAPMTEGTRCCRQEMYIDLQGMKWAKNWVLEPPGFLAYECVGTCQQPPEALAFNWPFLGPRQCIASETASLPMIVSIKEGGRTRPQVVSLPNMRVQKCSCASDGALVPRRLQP

[4] = biological target: Calmodulin-1 (Homo sapiens) (UniProt P0DP23); assay: CALM1 binders on microarrays, EGTA buffer, profiling panel, biochemical, small-molecule microarray, Cy5-labelled CALM1 (AID 1111); settings: Cy5-CALM1 binding fluorescence, higher = more signal;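 note: labelled calmodulin applied in Tris saline Tween buffer holding calcium plus EGTA and DTT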
[5] = biological target: Calmodulin-1 (Homo sapiens) (UniProt P0DP23); assay: calcium-bound CALM1 binders on microarrays, profiling panel, artefact control for SMM control-protein annotation, biochemical, small-molecule microarray, Cy5-labelled CALM1, plus calcium (AID 1112); settings: Cy5-CALM1 binding fluorescence, higher = more signal;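 note: score merges spot fluorescence with signal to noise from triplicate slides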
[6] = small-molecule microarray binders of probe aWnt5a, primary screen, biochemical, biotinylated probe, 635/667 nm fluorescence (AID 1113); settings: higher = more signal;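 note: score merges 667 nm fluorescence intensity with signal-to-noise per printed feature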
[7] = small-molecule microarray binders of probe aShh, primary screen, biochemical, biotinylated probe, 635/667 nm fluorescence (AID 1114); settings: higher = more signal;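 note: probe is biotin-labelled aShh protein from a stem cell growth factor screen; measures binding of labelled protein to compounds printed on the slide; score merges feature fluorescence at 667 nm with signal-to-noise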
[8] = small-molecule microarray binders of probe aNog, primary screen, biochemical, biotinylated probe, 635/667 nm fluorescence (AID 1115); settings: higher = more signal;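 note: probe is biotinylated aNog protein used at 0.15 µg/mL for 1 h at 4 C; z-score combines 667 nm fluorescence of each spot with its signal to noise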
[9] = biological target: Torsin-1A-interacting protein 1 (Homo sapiens) (UniProt Q5JTV8); assay: LAP1 binders from COS7 cell lysate, primary screen, small-molecule microarray, 635/667 nm fluorescence (AID 1116); settings: COS7-hLAP1 lysate binding, 635 nm fluorescence, higher = more signal
Sequence of Torsin-1A-interacting protein 1 (Homo sapiens) (Q5JTV8 whole entry, looked up): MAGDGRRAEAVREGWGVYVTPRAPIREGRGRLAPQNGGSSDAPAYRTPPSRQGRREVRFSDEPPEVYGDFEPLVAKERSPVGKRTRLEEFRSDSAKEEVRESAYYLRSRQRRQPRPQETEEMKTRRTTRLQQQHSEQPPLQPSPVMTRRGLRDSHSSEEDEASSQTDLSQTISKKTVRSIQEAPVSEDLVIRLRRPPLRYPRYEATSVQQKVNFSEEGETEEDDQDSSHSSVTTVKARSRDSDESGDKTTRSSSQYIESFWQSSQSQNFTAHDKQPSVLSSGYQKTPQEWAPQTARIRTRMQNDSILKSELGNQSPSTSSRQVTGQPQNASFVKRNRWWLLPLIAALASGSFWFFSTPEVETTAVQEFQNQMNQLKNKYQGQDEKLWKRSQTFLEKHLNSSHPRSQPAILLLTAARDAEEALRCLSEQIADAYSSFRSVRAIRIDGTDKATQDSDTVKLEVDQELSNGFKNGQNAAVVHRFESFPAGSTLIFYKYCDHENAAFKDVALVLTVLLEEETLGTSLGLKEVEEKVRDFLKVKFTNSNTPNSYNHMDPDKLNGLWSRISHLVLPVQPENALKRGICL

[10] = biological target: Alpha-bungarotoxin (Bungarus multicinctus) (UniProt P60615); assay: alpha-bungarotoxin binders on microarray, profiling panel, artefact control for SMM control protein annotation, biochemical, small-molecule microarray, Alexa647 label, 635/667 nm fluorescence (AID 1117); settings: alpha-BTX-A647 binding fluorescence, higher = more signal
Sequence of Alpha-bungarotoxin (Bungarus multicinctus) (P60615 whole entry, looked up): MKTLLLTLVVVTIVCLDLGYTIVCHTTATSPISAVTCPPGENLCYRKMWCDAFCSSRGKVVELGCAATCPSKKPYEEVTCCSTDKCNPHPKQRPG

Compound: CN(C)CCCC[C@@H]1NC(=O)[C@H]2C[C@@H](C(=O)NCCCCCNC(=O)CS)[C@@H](c3cccc(OCCO)c3)N2C1=O
- composite z-score [1]: 0.586
- z-score [2]: -0.556
- composite z-score [3]: -0.0183
- composite z-score [4]: 0.137
- composite z-score [5]: -0.734
- composite z-score [6]: -0.195
- composite z-score [7]: 0.0796
- composite z-score [8]: -0.363
- composite z-score [9]: 0.898
- composite z-score [10]: -0.223

Compound: C=CCN1C(=O)[C@]2(O[C@H](CCO)[C@@H]([Si](C)(C)c3ccc(OC)cc3)[C@@H]2C)c2cc(N3CCCCC3=O)ccc21
- composite z-score [1]: 1.44
- z-score [2]: -4.11
- composite z-score [3]: 0.0651
- composite z-score [4]: 0.856
- composite z-score [5]: 0.352
- composite z-score [6]: -0.0977
- composite z-score [7]: 0.147
- composite z-score [8]: 0.431
- composite z-score [9]: 0.957
- composite z-score [10]: 1.19

Compound: COc1ccc(CCNC(=O)[C@@]2(Sc3ccc(C)cc3)CC(=O)N(C3CCCCC3)[C@@H]2c2ccc(CO)cc2I)cc1
- composite z-score [1]: 1.38
- z-score [2]: -2.77
- composite z-score [3]: 0.0072
- composite z-score [4]: 0.99
- composite z-score [5]: 0.161
- composite z-score [6]: -0.0903
- composite z-score [7]: 0.323
- composite z-score [8]: -0.158
- composite z-score [9]: 0.95
- composite z-score [10]: 0.649

Compound: C=CCC(OC(C)=O)[C@@H]1[C@@H](N(Cc2ccc(-c3ccccc3)cc2)C(=O)Cc2ccc(F)cc2)c2cc(OCCCO)ccc2N1C(=O)c1ccc(-c2ccccc2)cc1 (stereo not given in full)
- composite z-score [1]: -0.866
- z-score [2]: -1.23
- composite z-score [3]: -0.177
- composite z-score [4]: -0.454
- composite z-score [5]: 0.266
- composite z-score [6]: -0.1
- composite z-score [7]: 0.0048
- composite z-score [8]: -0.143
- composite z-score [9]: 0.205
- composite z-score [10]: -0.257

Compound: O=C1[C@H]2C=C(Br)[C@H](C[C@@H]2OCCCCO)[C@@]12CO2
- composite z-score [1]: -0.875
- z-score [2]: -1.98
- composite z-score [3]: 0.307
- composite z-score [4]: -0.442
- composite z-score [5]: -1.04
- composite z-score [6]: -0.0944
- composite z-score [7]: 0.149
- composite z-score [8]: 0.101
- composite z-score [9]: -0.272
- composite z-score [10]: -0.032

Compound: C=CCOC(=O)[C@@H]1[C@H]2C(=O)O[C@H](c3ccccc3)[C@H](c3ccccc3)N2[C@H](c2ccc(OCCOC(=O)[C@@H]3C[C@@H]4C(=O)N[C@@H](CCCCN(C)C)C(=O)N4[C@@H]3c3ccc(O)cc3)cc2)[C@@]12C(=O)Nc1ccc(I)cc12
- composite z-score [1]: 1.34
- z-score [2]: -2.84
- composite z-score [3]: 0.696
- composite z-score [4]: 0.846
- composite z-score [5]: -0.0759
- composite z-score [6]: -0.0927
- composite z-score [7]: 0.432
- composite z-score [8]: -0.12
- composite z-score [9]: 0.454
- composite z-score [10]: 0.78

Compound: COc1ccc(C(O)C2C=CC3C(=O)N(c4ccccc4)C(=O)C3N2Nc2ccccc2F)cc1OCc1ccccc1 (stereo not given)
- composite z-score [1]: 1.4
- z-score [2]: -0.0689
- composite z-score [3]: -0.477
- composite z-score [4]: 2.15
- composite z-score [5]: 0.983
- composite z-score [6]: 0.108
- composite z-score [7]: 0.232
- composite z-score [8]: -0.115
- composite z-score [9]: 1.2
- composite z-score [10]: 1.55

Compound: O=C1NC(=O)C2C1C=CC(C(O)c1cccc3ccccc13)N2Nc1ccccn1 (stereo not given)
- composite z-score [1]: 0.355
- z-score [2]: 0.496
- composite z-score [3]: 0.326
- composite z-score [4]: -0.168
- composite z-score [5]: -0.477
- composite z-score [6]: -0.034
- composite z-score [7]: 0.401
- composite z-score [8]: 0.116
- composite z-score [9]: 0.594
- composite z-score [10]: 0.307

Compound: O=C1NC(=O)C2C1C=CC(C(O)C(c1ccccc1)c1ccccc1)N2Nc1ccc(Cl)cc1Cl (stereo not given)
- composite z-score [1]: 1.36
- z-score [2]: -1.75
- composite z-score [3]: -0.5
- composite z-score [4]: 1.81
- composite z-score [5]: 0.625
- composite z-score [6]: 0.065
- composite z-score [7]: 0.234
- composite z-score [8]: 1.41
- composite z-score [9]: 0.343
- composite z-score [10]: 0.503

Compound: COCCOC(=O)N1C(=O)[C@@]2(c3cc(C#Cc4ccc(OC)cc4)ccc31)[C@H](c1ccccc1OCCO)N1[C@H](c3ccccc3)[C@H](c3ccccc3)OC(=O)[C@H]1[C@@H]2C(=O)N1CCN(c2ncccn2)CC1
- composite z-score [1]: 1.18
- z-score [2]: -1.49
- composite z-score [3]: 0.278
- composite z-score [4]: 0.694
- composite z-score [5]: 0.805
- composite z-score [6]: -0.118
- composite z-score [7]: 0.13
- composite z-score [8]: 0.121
- composite z-score [9]: 0.949
- composite z-score [10]: 0.876

Compound: [N-]=[N+]=NCc1ccccc1C[C@]1(C(=O)O)N=C(c2ccc(OCCCO)cc2)O[C@H]1c1ccccc1N=[N+]=[N-]
- composite z-score [1]: 1.18
- z-score [2]: -1.11
- composite z-score [3]: 0.11
- composite z-score [4]: 1.23
- composite z-score [5]: 0.0606
- composite z-score [6]: 0.0919
- composite z-score [7]: 0.0639
- composite z-score [8]: 1.59
- composite z-score [9]: 1.46
- composite z-score [10]: 1.76

Compound: CC(C)(C)OC(=O)CC[C@@]12N=C(c3ccc(OCCCO)cc3)O[C@@H]1c1ccccc1N(CCS(=O)(=O)c1ccccc1)C2=O
- composite z-score [1]: 1.08
- z-score [2]: -0.831
- composite z-score [3]: 0.374
- composite z-score [4]: 0.887
- composite z-score [5]: 0.105
- composite z-score [6]: -0.0203
- composite z-score [7]: -0.0035
- composite z-score [8]: -0.335
- composite z-score [9]: 0.642
- composite z-score [10]: 1.35

Compound: CC1CC/C=C\[C@H]2OC34C=CCN(Cn5nnc6ccccc65)C(=O)[C@H]3N(C(CO)C(C)C)C(=O)[C@@H]4C2C(=O)O1 (stereo not given in full)
- composite z-score [1]: 0.696
- z-score [2]: 0.238
- composite z-score [3]: -1.19
- composite z-score [4]: -0.195
- composite z-score [5]: -0.607
- composite z-score [6]: -0.175
- composite z-score [7]: 0.0141
- composite z-score [8]: 0.356
- composite z-score [9]: 0.64
- composite z-score [10]: 2.2

Compound: COCCOC(=O)N1C(=O)[C@@]2(c3cc(C#CCNC(N)=O)ccc31)[C@H](C(=O)NC[C@H](O)c1ccccc1)[C@H]1C(=O)O[C@H](c3ccccc3)[C@H](c3ccccc3)N1[C@@H]2c1ccccc1OCCO
- composite z-score [1]: 1.35
- z-score [2]: -0.807
- composite z-score [3]: 0.0826
- composite z-score [4]: 1.96
- composite z-score [5]: 0.0588
- composite z-score [6]: 0.207
- composite z-score [7]: -0.0375
- composite z-score [8]: 1.32
- composite z-score [9]: 0.667
- composite z-score [10]: 1.43

Compound: O=C(NCc1ccccc1)[C@@H]1c2ccccc2C(=O)N(CC23CC4CC(CC(C4)C2)C3)[C@H]1c1ccc(CO)cc1
- composite z-score [1]: 1.36
- z-score [2]: -1.96
- composite z-score [3]: 0.567
- composite z-score [4]: 0.237
- composite z-score [5]: -0.831
- composite z-score [6]: -0.0957
- composite z-score [7]: -0.0337
- composite z-score [8]: -0.584
- composite z-score [9]: 0.575
- composite z-score [10]: 0.645

Compound: CCCC[C@H]1OB(O)C[C@H]2C1=C(COc1ccccc1)C[C@H]1C(=O)N(C)C(=O)[C@H]12
- composite z-score [1]: -0.121
- z-score [2]: -0.271
- composite z-score [3]: 0.283
- composite z-score [4]: -0.515
- composite z-score [5]: -0.255
- composite z-score [6]: 0.0438
- composite z-score [7]: 0.0899
- composite z-score [8]: -0.106
- composite z-score [9]: 0.101
- composite z-score [10]: 0.0648

Compound: COc1cc(OC)c(C(O)C2C=CC3C(=O)NC(=O)C3N2Nc2ccc(Cl)cc2Cl)cc1Br (stereo not given)
- composite z-score [1]: 1.09
- z-score [2]: -1.66
- composite z-score [3]: -0.75
- composite z-score [4]: 2.09
- composite z-score [5]: 0.436
- composite z-score [6]: -0.0685
- composite z-score [7]: 0.0875
- composite z-score [8]: 1.61
- composite z-score [9]: 1.38
- composite z-score [10]: 1.27
